# Results reported in PubChem BioAssay (Tox21).
# Results filed as inconclusive are left out. A call without a number means that no potency is given here. The source made the active and inactive calls. Calls follow the shape of the full dose curve. Positions of bridges follow the written chain, without caps; N, C: chain ends. Non-standard residues stand in square brackets, D forms with d. Residues, ends and D or L forms follow the SMILES beside them. hArg = N=C(N)NCCCC[C@H](N)C(=O)O; Mpa = O=C(O)CCS
# Experiments:
# [1] = target: Acetylcholinesterase (Homo sapiens) (UniProt P22303); assay: Acetylcholinesterase (AChE) small molecule antagonists: colormetric cell-based qHTS assay (AID 1347395); also: nearly all actives have a fitted effect of over 30% in size; also: potency is read from the fitted curve at half-maximal effect
# Outline: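 In this cell-based qHTS, attached SH-SY5Y cells were treated with test chemicals for 30 min, after which acetylthiocholine hydrolysis was followed by DTNB colour development over 90 min at 37 C.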
# [2] = target: Acetylcholinesterase (Homo sapiens) (UniProt P22303); assay: Acetylcholinesterase (AChE) small molecule antagonists: enzyme-based qHTS assay (AID 1347397); conditions: Potency: AChE enzyme activity inhibition; outcome: AChE enzyme activity inhibition; also: nearly all actives have a fitted effect of over 55% in size
# Outline: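 In this quantitative HTS, compounds from the Tox21 10K collection were preincubated 30 min at ambient temperature with recombinant human AChE dispensed at 50 mU/mL. Hydrolysis of acetylthiocholine was then followed for 10 min by DTNB colour development.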
# [3] = target: Acetylcholinesterase (Homo sapiens) (UniProt P22303); assay: Acetylcholinesterase (AChE) small molecule antagonists: fluorescence cell-based qHTS assay (AID 1347398); conditions: Potency: AChE activity; outcome: AChE activity; also: nearly all actives have a fitted effect of over 50% in size; also: potency is read from the fitted curve at half-maximal effect
# Outline: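 Cells (SH-SY5Y) attached overnight, were dosed with compound or DMSO vehicle for 30 min at 37 C, and then incubated 40 min at room temperature with acetylthiocholine and Thiolite Green; green fluorescence indexed AChE activity.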
# [4] = target: Acetylcholinesterase (Homo sapiens) (UniProt P22303); assay: Acetylcholinesterase (AChE) small molecule antagonists: enzyme-based qHTS assay with human liver microsomes (AID 1347399); conditions: Potency: qHTS inhibition; outcome: qHTS inhibition; also: nearly all actives have a fitted effect of over 60% in size
# Outline: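 Recombinant human AChE (50 mU/mL in the enzyme mix) and human liver microsomes (0.25 mg/mL final) were preincubated with compound and NADPH (0.25 mg/mL final) for 30 min at 37 C. Acetylthiocholine/DTNB was then added; thiocholine was read colorimetrically after 10 min at room temperature.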
# Chain of Acetylcholinesterase (Homo sapiens) (P22303 whole entry, looked up): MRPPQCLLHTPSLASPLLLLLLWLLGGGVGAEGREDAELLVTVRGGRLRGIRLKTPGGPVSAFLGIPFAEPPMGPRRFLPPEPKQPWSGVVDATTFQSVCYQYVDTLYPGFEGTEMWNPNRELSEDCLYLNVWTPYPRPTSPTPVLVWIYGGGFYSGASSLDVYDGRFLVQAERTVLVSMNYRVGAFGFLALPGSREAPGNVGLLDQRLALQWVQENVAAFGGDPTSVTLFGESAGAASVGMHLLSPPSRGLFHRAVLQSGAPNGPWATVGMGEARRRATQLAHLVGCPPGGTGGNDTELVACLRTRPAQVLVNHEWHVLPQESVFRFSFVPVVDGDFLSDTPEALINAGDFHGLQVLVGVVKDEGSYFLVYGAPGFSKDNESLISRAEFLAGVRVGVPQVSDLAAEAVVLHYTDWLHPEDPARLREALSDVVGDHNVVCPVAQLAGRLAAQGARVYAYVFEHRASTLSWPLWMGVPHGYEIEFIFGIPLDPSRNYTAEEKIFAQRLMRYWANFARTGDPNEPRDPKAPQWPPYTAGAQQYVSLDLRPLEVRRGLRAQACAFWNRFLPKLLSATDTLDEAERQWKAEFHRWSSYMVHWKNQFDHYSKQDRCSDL
Compound,Potency [1],Potency [2],Potency [3],Potency [4]
O=C(Cl)c1cc(Cl)cc(Cl)c1,inactive,inactive,inactive,inactive
CCCCCCCC(=O)O,inactive,inactive,inactive,inactive
OCCCCCO,inactive,inactive,inactive,inactive
COC(=O)c1ccccc1,inactive,inactive,inactive,inactive
CCCCOC(=O)[C@H](C)O,inactive,inactive,inactive,inactive
O=C(O)c1cc(Br)c(O)c(Br)c1,inactive,inactive,inactive,inactive
CCCCOC(=O)C(C)Oc1ccc(Oc2ccc(C(F)(F)F)cn2)cc1 (stereo not given),inactive,inactive,inactive,inactive
C[C@]12CCC(=O)C=C1[C@@H]1C[C@@H]1[C@H]1[C@@H]3[C@@H]4C[C@@H]4[C@@]4(CCC(=O)O4)[C@@]3(C)CC[C@@H]12,inactive,inactive,inactive,inactive
c1ccc2n[nH]nc2c1,inactive,inactive,inactive,inactive
CCCCC/C=C/CC(=O)OC,inactive,inactive,inactive,inactive
CCO[Si](C)(CCCOCC1CO1)OCC (stereo not given),inactive,inactive,inactive,inactive
O=C1CCCCCCCCCCC1,inactive,inactive,inactive,inactive
O=C1OC(=O)c2ccc3c4c(ccc1c24)C(=O)OC3=O,inactive,inactive,inactive,inactive
CC(C)(C)C(=O)C(=O)O,inactive,inactive,inactive,inactive
CC1=C2[C@@H]([C@H](C)CC[C@H]2/C=C(\C)C(=O)O)[C@H](O)C1,inactive,inactive,inactive,inactive
Nc1nc2c(ncn2CCC(CO)CO)c(=O)[nH]1,inactive,inactive,inactive,inactive
CCN(CCN)c1cccc(C)c1,inactive,inactive,inactive,inactive
CCO[Si](CCCNC(N)=O)(OCC)OCC,inactive,inactive,inactive,inactive
O=C(O)c1cc(-c2ccccc2)nc2ccccc12,inactive,inactive,inactive,inactive
Cc1nc2ccc(Cl)cc2[nH]1,inactive,inactive,25.1 µM (active),inactive

Compound,Potency [1],Potency [2],Potency [3],Potency [4]
NC(=O)[C@@H]1CSSCCC(=O)N[C@@H](CCCCN=C(N)N)C(=O)NCC(=O)N[C@@H](CC(=O)O)C(=O)N[C@@H](Cc2c[nH]c3ccccc23)C(=O)N2CCC[C@H]2C(=O)N1 ([Mpa][hArg]GDWPC-NH2; disulfide 1-7),inactive,inactive,inactive,inactive
C=COCC1CCC(CO)CC1 (stereo not given),inactive,inactive,inactive,inactive
CCCCCCCCCC(=O)OCC,inactive,inactive,inactive,inactive
O=C(CC(=O)c1ccccc1)c1ccccc1,inactive,inactive,inactive,inactive
CCCCCC[C@@H](O)C/C=C\CCCCCCCC(=O)OC,inactive,inactive,inactive,inactive
CC1=C(C)C(=O)C(C(CCCCCC(=O)O)c2ccccc2)=C(C)C1=O (stereo not given),inactive,inactive,inactive,inactive
CC(C)(O)CCc1ccccc1,inactive,inactive,inactive,inactive
Cc1cc2c(OCC(CNC(C)(C)C)OC(=O)c3ccccc3)cccc2[nH]1 (stereo not given),inactive,inactive,inactive,inactive
O=C(O)CC(=O)O,inactive,inactive,inactive,inactive
CCCCCCCC/C=C\CCCCCCCCN,inactive,inactive,inactive,inactive
C#CC(C)(CC)OC(=O)c1ccccc1C(=O)O (stereo not given),inactive,inactive,inactive,inactive
Oc1ccccc1-c1nnco1,inactive,inactive,inactive,inactive
C=Cc1ccc(C)cc1,inactive,inactive,inactive,inactive
CC(C)CC=O,inactive,inactive,inactive,inactive
CCN(Cc1cccc(S(=O)(=O)O)c1)c1ccc(C(=C2C=CC(=[N+](CC)Cc3cccc(S(=O)(=O)O)c3)C=C2)c2ccccc2S(=O)(=O)[O-])cc1,inactive,inactive,inactive,inactive
CCCCC(CC)COC(=O)CCCCCCCC(=O)OCC(CC)CCCC (stereo not given),inactive,inactive,inactive,inactive
CN1CCC[C@@H]1Cc1c[nH]c2ccc(CCS(=O)(=O)c3ccccc3)cc12,inactive,inactive,inactive,inactive
CC(C)c1ccc(O)c(C(C)C)c1,inactive,inactive,inactive,inactive
CCOCCO,inactive,inactive,inactive,inactive
CC(=O)OC(C(=O)c1ccccc1)c1ccccc1 (stereo not given),inactive,inactive,inactive,inactive

Compound,Potency [1],Potency [2],Potency [3],Potency [4]
NC(=O)c1ccccc1O,inactive,inactive,inactive,inactive
CC(=O)c1cc2ccccc2s1,inactive,inactive,inactive,inactive
c1ccc2cc(Nc3ccc(Nc4ccc5ccccc5c4)cc3)ccc2c1,inactive,inactive,inactive,inactive
CCOC(=O)C(C#N)=C(c1ccccc1)c1ccccc1,inactive,inactive,inactive,inactive
CCCCC(O)/C=C(C)/C=C/C=C/C(=O)N1CCCC1=O (stereo not given),inactive,inactive,inactive,inactive
CCCCC(CC)COC(=O)c1ccc(N(C)C)cc1 (stereo not given),inactive,inactive,inactive,inactive
CO[C@@H]1[C@@H](OC)[C@H](C)[C@@](O)(CC(=O)O)O[C@H]1[C@H](C)[C@H]1O[C@@]2(CC[C@@](C)([C@H]3CC[C@@](C)([C@@H]4O[C@@H]([C@H]5O[C@](C)(O)[C@H](C)C[C@@H]5C)C[C@@H]4OC4C[C@H](OC)[C@@H](OC)[C@H](C)O4)O3)O2)C[C@H](O)[C@H]1C (stereo not given in full),inactive,inactive,inactive,inactive
FC(F)(F)c1cccc(Cl)c1,inactive,inactive,inactive,inactive
NC(=O)Cn1c(=O)cc(CCN2CCN(c3nccc4sccc34)CC2)c2ccc(F)cc21,35.6 µM (active),inactive,35.6 µM (active),inactive
CCN(CC)c1ccc2c(C)cc(=O)oc2c1,inactive,inactive,inactive,inactive
Cc1oc(-c2ccccc2)nc1CCOc1cccc2c1ccn2CCC(=O)O,inactive,inactive,inactive,inactive
CCCCOC(=O)CO,inactive,inactive,inactive,inactive
Nc1c(CC(=O)O)cccc1C(=O)c1ccc(Br)cc1,inactive,inactive,inactive,inactive
Cc1c2ccccc2c(C)c2c1ccc1ccccc12,inactive,inactive,inactive,inactive
Cc1[nH]nc2c1N=C(c1ccccc1Cl)c1cc([N+](=O)[O-])ccc1N2,inactive,inactive,inactive,inactive
C=CC(=O)OCCOC(=O)CCC(=O)O,inactive,inactive,inactive,inactive
COS(=O)(=O)C(F)(F)F,inactive,inactive,inactive,inactive
CCOCCn1c(C2CCN(CCc3ccc(C(C)(C)C(=O)O)cc3)CC2)nc2ccccc21,inactive,inactive,inactive,inactive
Clc1cccc(-c2cc(Cl)cc(Cl)c2)c1,inactive,inactive,inactive,inactive
CCc1cccc(C)c1N(C(=O)CS(=O)(=O)O)C(C)COC (stereo not given),inactive,inactive,inactive,inactive
